# Pf growth 48h – Primary qHTS for delayed death inhibitors of the malarial parasite plastid, 48 hour incubation; P. falciparum luciferase growth in erythrocytes, 48 h; Potency, µM (titrated, usually from 28.7 µM), most hits filed as inhibitors; hit rate 5.9% among 310,000; AID 504832, 2011
#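 In quantitative HTS format, infected erythrocytes bearing luciferase-reporter parasites were treated for a single generation at 37 C. Luminescence after adding detection reagent served as the growth measure.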
# Pf growth 96h – Primary qHTS for delayed death inhibitors of the malarial parasite plastid, 96 hour incubation | P. falciparum luciferase reporter growth, 96 h | Potency, µM (titrated, usually from 28.7 µM), actives largely listed as inhibitors | hit rate 6.9% among 320,000
#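 Luminescence readout: decreased luciferase signal marks inhibited growth of reporter-expressing P. falciparum in infected red cells (2% hematocrit, 0.05% parasitemia final), exposed to compound two generations (96 h, 37 C, 5% CO2).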
# AMA1 RON2 block – qHTS for Inhibitors of AMA1-RON; Towards Development of Antimalarial Drug Lead: Primary Screen | Plasmodium falciparum AMA1 (3D7) - RON2 peptide interaction | AlphaScreen AMA1-biotinylated RON2 peptide binding | Potency, µM (highest dose often 58.2 µM), most hits filed as inhibitors | hit rate 0.2% among 360,000; also: nearly all actives have a fitted effect of over 45% in size
#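 AMA1 (3D7) with his tag at 25 nM final met compounds first, then biotinylated RON2 peptide at 25 nM; detection used donor plus acceptor beads, 10 µg/mL apiece, read by AlphaScreen after 30 min at room temperature.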
# SARS PLpro yeast – qHTS of Yeast-based Assay for SARS-CoV PLP. hit rate 0.19% among 330,000. S. cerevisiae expressing SARS-CoV PLpro, growth rescue. Potency, µM (highest dose often 32.9 µM), actives largely listed as activators; calls by dose curve; also: nearly all actives have a fitted effect of over 55% in size
# NS1 inh – qHTS Assay for Inhibitors of Influenza NS1 Protein Function. Potency, µM (doses to about 46.1 µM). hit rate 0.4% among 270,000; calls by dose curve; also: actives are rising curves; nearly all actives have a fitted effect of over 50% in size
#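 Compounds were scored for reversing the slow growth caused by influenza A NS1 in S. cerevisiae, measured by optical density at 600 nm. Assay medium contained 2% galactose at pH 6.0; NS1-free yeast of the same strain were the positive control.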
# HCV inhibitor – qHTS Assay for Inhibitors of Hepatitis C Virus (HCV) | Huh7.5.1 HCVcc-Cre infection, luciferase reporter, 44 h | Potency, µM (titrated, usually from 41.8 µM), actives largely listed as inhibitors | hit rate 3.4% among 340,000 | AID 651820, 2012
#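 Infectious HCVcc-Cre (~0.5 moi) was added to cells just after compound, with cells seeded 4 h earlier at 1,000 per well. Luciferase activity after 44 h culture reported infection; substrate was incubated 15 min at room temperature before reading.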
# Hits are given with their value; 0 = inactive; ? = inconclusive; - = no result given; [ ] = dose if it differs, or a comment. Compounds with a hit are over-represented: about 12% of the library has one in this group of screens. Unless noted, calls follow the shape of the dose curve; as a rule, active = well fitted curve in the direction sought with a large enough effect; inconclusive = small, poorly fitted or top-dose-only effect, or another doubt; inactive = no such curve, though single readings can be large; an effect the other way counts as inactive or inconclusive.
SMILES,Pf growth 48h,Pf growth 96h,AMA1 RON2 block,SARS PLpro yeast,NS1 inh,HCV inhibitor
CCOc1ncccc1C(=O)OCC(=O)N(CC)c1ccccc1,0,0,0,0,-,0
CCN(CC)CCSc1nnc2c3ccccc3n(CCc3ccccc3)c2n1,?,?,0,0,0,10µM
COc1ccc2ncc(S(=O)(=O)c3ccccc3)c(N3CCC4(CC3)OCCO4)c2c1,8.3µM,?,0[11.6 µM],0,0,0
Cc1nn(-c2ccccc2)c2nc(N)c(C#N)c(-c3ccc(F)cc3)c12,12µM,?,0,0,0,?
CSc1nc(N2CCOCC2)c2ccccc2n1,?,0,0,0,0,10µM
O=C(c1cccs1)N1CCCN(c2ncnc3scc(-c4ccccc4)c23)CC1,5.9µM,10µM,0,0,0,?
O=C(N=C1SC2CS(=O)(=O)CC2N1c1ccccc1Cl)C1CCCO1 (configuration not stated),0,0,0,0,0,0
c1ccc(-c2nc(N3CCOCC3)c3ccccc3n2)nc1,7.4µM,?,0,0,0,?
COC(=O)CC[C@@H](C)C1CC[C@H]2[C@H]3CC[C@H]4C[C@@H]5CCC4(C)[C@@]3(O5)[C@@H](Br)[C@@H](Br)[C@@]12C (some centres not stated),-,-,-,-,0,-
C=CC1CN2CCC1CC2C(OC(C)=O)c1ccnc2ccc(OC)cc12 (configuration not stated),0.37µM,0.29µM,0,0,0,0
CC(C)C(C(=O)N1CCOCC1)N1C(=O)c2ccccc2C1=O (configuration not stated),0,10µM,0,0,0,0
CC1(C(=O)NS(=O)(=O)Cc2ccccc2)CCN1C(=O)C1(c2ccc(Cl)cc2)CCC1 (configuration not stated),-,-,0,-,-,-
CCC1(c2ccc(F)cc2)NC(=O)N(CC(=O)N2c3ccccc3CC2C)C1=O (configuration not stated),?,?,0,0,-,0
FC(F)Sc1ccc(NC(=S)NC(c2ccccc2)c2ccccc2)cc1,0,?,0,0,-,?
COC(=O)[C@H]1[C@H]2C[C@@H]3c4[nH]c5ccccc5c4CCN3C[C@H]2C[C@@H](OC(=O)c2cc(OC)c(OC)c(OC)c2)[C@@H]1OC,0.38µM,0,-,-,-,-
COc1cccc(N2CCN(Cc3nc(N)nc(Nc4ccccc4OC)n3)CC2)c1,?,0.329µM,0,0,0,0
O=C(Nc1cccc(Cl)c1)Nc1cccc(Cl)c1,3.7µM,0,0,0,0,0
Cc1cccc(CN2C(=O)N/C(=C/c3cc(C)n(-c4ccccn4)c3C)C2=O)c1,13µM,-,0,0,0,1.8µM
CC(=O)Nc1ccc(S(=O)(=O)NNC(=O)c2cccc(Cl)c2)cc1,?,?,0,0,-,0
CCOP(=O)(OCC)c1nc(-c2ccc(Br)cc2)oc1N1CCCCC1,10µM,0,0,0,0,?
COc1ccc(-c2[nH]ncc2CN(C)Cc2nonc2C)c(OC)c1,0,10µM,0,0,0,0
CCCn1c(SCC(=O)Nc2ccc(S(=O)(=O)N(C)C)cc2)n[nH]c1=O,?,?,0,0,-,0
O=C1NC(Cc2ccccc2)c2nc3cc(Cl)ccc3c(=O)n2-c2ccccc21 (configuration not stated),-,-,-,0,-,3.5µM
CC1(C)CC(=O)C2=C(C1)Oc1ncn(Cc3ccco3)c(=N)c1C2c1ccccc1 (configuration not stated),?,6.6µM,0,0,0,?
Cc1cccc(NC(=S)NN(Cc2ccccc2)c2ccccc2)c1C,-,4.1µM,0,0,0,0
SMILES,Pf growth 48h,Pf growth 96h,AMA1 RON2 block,SARS PLpro yeast,NS1 inh,HCV inhibitor
CCCn1c(/C=C/c2cc[n+](C)cc2)nc2ccccc21,?,13µM,0,0,0,0
CN1CCN(c2ccccc2NC(=O)c2ccc(N3CCCC3)c([N+](=O)[O-])c2)CC1,?,0,0,0,-,?
COc1ccc(NC(=O)/C(Cl)=C(/Cl)S(=O)Cc2ccccc2Cl)cn1 (configuration not stated),?,7.4µM,0,0,-,2.8µM
CCCCNC(=O)C1CC(=O)N(CCc2ccc(C)cc2)C1 (configuration not stated),0[0.00184 µM],0,0,0,0,0
O=[N+]([O-])c1ccc(/C=N/Nc2nc(N3CCCCC3)nc(N3CCCCC3)n2)cc1,?,0,0,0,0,?
COc1cccc2cc(-c3cc(=O)oc4cc(C)c(OCC(C)=O)cc34)oc12,0,0,0,0,0,?
CCC(C)NC(=O)c1cn(C)c(=O)c2cc(OC)c(OC)cc12 (configuration not stated),0,9.3µM,0,0,0,?
COCCN(Cc1ccccc1)C(=O)c1cc(-c2ccc(OC)c(OC)c2)nc2ccccc12,9.3µM,?,0,0,0,?
CCOC(=O)CCCSc1nnc(CCCCCN2C(=O)c3cccc4cccc(c34)C2=O)o1,?,1.9µM,0,0,0,0
COc1ccc(NC(=O)c2ccco2)cc1NC(=O)c1c(OC)cccc1OC,0,2.3µM,0,0,0,0
O=C(COc1ccccc1Br)Nc1ccccc1C(F)(F)F,0,0,0,0,0,0
Clc1ccc(-c2n[nH]c3c2CCC3)cc1Cl,0,0,0,0,0,0
CCOC(C(=O)OCC(O)CN(CC)CC)(c1ccccc1)c1ccccc1 (configuration not stated),10µM,0,0,0,0,0
CCCCn1c(O)c(C(C)=NCCc2c[nH]c3ccccc23)c(=O)[nH]c1=O,?,?,0,0,0,?
COc1ccc(-c2oc(=O)c3cc(OC)c(OC)cc3c2-c2cc(F)cc(OC)c2)cc1,?,2.94µM,0,0,-,?
COc1ccc(CCNC(=O)c2c(C)nn(-c3ccccc3)c2Cl)cc1OC,0,0,0,0,0,0
Cc1cc(F)ccc1S(=O)(=O)N1CCC2(CC1)OCCN2S(=O)(=O)c1cccs1,?,?,0,0,-,?
CC(C)CCn1c(=O)c(C(=O)NCc2ccco2)c(O)c2ccccc21,?,0,0,0,0,?
CC1CC(C)CN(C(=O)COC(=O)c2ccc(S(=O)(=O)N(C)c3ccccc3)cc2)C1 (configuration not stated),-,-,0,0,-,0

# Source: PubChem
